Source: PubChem (several laboratories)
MKP-1 inh = blocks human MKP-1 phosphatase activity; P28562; recombinant MKP-1, OMFP hydrolysis fluorescence; inhibition, %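 (compounds tested at a single concentration somewhere between 10 and 100 µM)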; actives 0.15% (n = 65,000);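 active = inhibition above about 50%, limit read from the data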;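 note: 0% = DMSO max control wells and 100% = wells with enzyme stopped by NaOH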
Target sequence (P28562 whole entry, looked up): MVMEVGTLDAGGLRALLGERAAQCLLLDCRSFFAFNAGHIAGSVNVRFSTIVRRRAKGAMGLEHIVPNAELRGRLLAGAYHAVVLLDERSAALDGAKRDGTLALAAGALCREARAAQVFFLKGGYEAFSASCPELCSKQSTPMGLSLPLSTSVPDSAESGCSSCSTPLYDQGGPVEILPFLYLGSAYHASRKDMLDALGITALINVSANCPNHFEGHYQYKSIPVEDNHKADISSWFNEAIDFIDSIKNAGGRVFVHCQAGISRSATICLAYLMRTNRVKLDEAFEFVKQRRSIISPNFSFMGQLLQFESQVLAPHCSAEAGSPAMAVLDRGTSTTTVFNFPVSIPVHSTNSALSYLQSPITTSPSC
PLAP activator = human PLAP activation; P05187; purified PLAP enzyme, luminescent substrate read-out; stronger effect = higher value; activation fold at 20 µM; actives 1.2% (n = 96,000); AID 696; in the data active = activation fold above about 2
Cdc25B inh = human M-phase inducer phosphatase 2 inhibition | inhibition, %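 (compounds tested at 10 µM final in the well)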 | actives 0.1% (n = 65,000) | recombinant Cdc25B, OMFP fluorescence Ex485/Em525 | P30305 | AID 368; in the data active = inhibition above about 50%
Hsp90 block = displaces geldanamycin probe from tumor Hsp90. P07900. inhibition, % at 30 µM. NCI-N417 lysate Hsp90, Cy3B-geldanamycin FP displacement. actives 0.35% (n = 64,000);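 active = inhibition above 50%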;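 note: 0% = tracer plus lysate wells and 100% = tracer alone without lysate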
HePTP inhibitor = blocks human HePTP tyrosine phosphatase; P35236; recombinant HePTP phosphatase activity, OD absorbance; inhibition, % at 20 µM; actives 0.64% (n = 110,000); in the data active = inhibition above about 50%;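 note: plate controls were vehicle for no effect and reference inhibitor for full effect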
Target sequence (P35236 whole entry, looked up): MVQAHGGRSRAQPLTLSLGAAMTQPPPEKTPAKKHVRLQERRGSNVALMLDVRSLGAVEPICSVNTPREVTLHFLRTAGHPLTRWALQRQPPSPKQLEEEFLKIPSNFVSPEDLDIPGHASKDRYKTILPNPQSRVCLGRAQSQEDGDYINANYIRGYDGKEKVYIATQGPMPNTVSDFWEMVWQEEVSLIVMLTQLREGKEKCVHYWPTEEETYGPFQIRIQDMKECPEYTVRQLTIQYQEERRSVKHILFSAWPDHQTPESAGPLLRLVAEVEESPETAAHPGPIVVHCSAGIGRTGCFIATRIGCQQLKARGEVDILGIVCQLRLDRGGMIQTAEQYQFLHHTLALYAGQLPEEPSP
TNAP act mid DEA = activators of human TNAP at intermediate phosphate acceptor; purified TNAP, CDP-star luminescence, 100 mM DEA, 30 min; stronger effect = higher value; scale: 0 levamisole-inhibited, 1 vehicle-only enzyme; activation factor at 20 µM; 64,000 tested, under 10 active; AID 813;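 active = activation factor of at least 2 at 20 µM, relative to controls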
The depositor's hits bear a star; . = no result given. Only some compounds are listed: those with a hit (about 1.5% of all), similar ones and a draw of the others.

SMILES | MKP-1 inh | PLAP activator | Cdc25B inh | Hsp90 block | HePTP inhibitor | TNAP act mid DEA
Cc1ccc(-n2nc3cc(C)c(NC(=O)Cc4ccccc4)cc3n2)cc1 | . | . | . | . | 63.4* | .
Cc1cc(C)c2oc(-c3ccc(C)c(NC(=O)c4cccs4)c3)nc2c1 | . | . | . | . | 3.5 | .
Cc1ccc(S(=O)(=O)NC2(C(F)(F)F)C(=O)Nc3c2c(=O)n(C)c(=O)n3C)cc1 (centres undefined) | -1.0 | 0.8 | -7.2 | -0.5 | 4.1 | 0.9
O=C(COc1ccc(Br)cc1)NNC(=O)Nc1ccccc1 | . | . | . | . | -1.5 | .
O=c1oc2c(O)c(O)ccc2c2c1CCC2 | . | . | . | . | 8.6 | .
CC1(C)C(N(O)C(=O)Nc2ccc(Cl)cc2)N(c2ccc(Cl)cc2)C(=O)N1CC(=O)NN (centres undefined) | . | 2* | . | . | . | .
COc1ccc(C(=O)Nc2cc(C(F)(F)F)cc(C(F)(F)F)c2)cc1 | . | . | . | . | 104.0* | .
CC1CCN(S(=O)(=O)c2cc(Cl)ccc2Cl)CC1 | . | . | . | . | 0.5 | .
FC(F)(F)c1ccc2nnc(-c3cccc(OCc4ccccc4)c3)n2c1 | . | . | . | . | 101.1* | .
Cc1cc(Br)cc2c1NC(=O)C21OCCO1 | . | . | . | . | 7.2 | .
O=C(/C=C/c1ccc(F)cc1)c1cccc([N+](=O)[O-])c1 | . | . | . | . | -12.3 | .
Cc1ccn2cc(CNS(=O)(=O)c3ccc(Cl)s3)nc2c1 | -0.9 | 2.1* | 2.9 | -2.1 | -7.6 | 1.3
COc1ccc(S(=O)(=O)N2CCN(Cc3ccc([N+](=O)[O-])cc3)CC2)cc1 | . | . | . | . | 56.6* | .
CCOc1ccc2nc(NC(=O)C(NS(=O)(=O)c3cccc4nsnc34)C(C)C)sc2c1 (centres undefined) | . | 2.4* | . | . | . | .
O=C(O)c1nn2c(C(F)(F)F)c3c(nc2c1Cl)-c1ccccc1CC3 | . | . | . | . | 69.6* | .
CCOC(=O)c1[nH]nc(-c2cc(CC)c(O)cc2O)c1-c1cscn1 | . | 2.1* | . | . | . | .
CCOC(=O)c1ccc(N/C=C/C(=O)c2cccs2)cc1 | . | . | . | . | 5.8 | .
COc1cccc2[nH]c3c(N4CCN(Cc5ccc6c(c5)OCO6)CC4)ncnc3c12 | 39.4 | 2.1* | -2.0 | -2.5 | 8.2 | 1.1
N#Cc1c(/N=C/c2cc([N+](=O)[O-])c(N3CCOCC3)cc2N2CCOCC2)sc2c1CCCC2 | . | . | . | . | 6.3 | .
O=C(O)c1ccccc1/C=C1\SC(=S)N(c2cccc(C(F)(F)F)c2)C1=O | . | . | . | . | -5.2 | .
CC(N)(Cc1ccc(O)c(O)c1)C(=O)O (centres undefined) | . | . | . | 54.4* | . | .
N#CCCn1c(=S)[nH]c2ccccc21 | . | 2.6* | . | . | . | .
CC(C)C(=O)NNc1nc2ccccc2s1 | . | 1 | . | . | . | .
COc1cccc(/C=N/NC(=O)CCc2c(C)n[nH]c2C)c1 | . | 2.1* | . | . | 10.8 | .
COc1cccc(/C=N/n2c(N)c(S(=O)(=O)c3cccs3)c3nc4ccccc4nc32)c1OC | . | 1.1 | . | . | . | .
SMILES | MKP-1 inh | PLAP activator | Cdc25B inh | Hsp90 block | HePTP inhibitor | TNAP act mid DEA
O=C1NN(c2ccccc2)C(=O)/C1=C\c1ccc(O)cc1 | . | . | . | . | -12.6 | .
C=CCNC(=O)C(=O)NCc1ccccc1 | . | . | . | . | -9.7 | .
CN(C)c1ccc(N=Cc2nc(-c3ccccc3)oc2O)cc1 | 7.7 | 1.1 | 10.8 | 54.1* | 12.4 | 0.8
N#Cc1nc(COc2ccc(Br)cc2)oc1NCCCn1ccnc1 | -10.5 | 2.2* | 0.9 | -0.2 | 5.1 | 1
CCOC(=O)c1sc(NC(=O)CSc2n[nH]c(-c3ccccc3)n2)c(C#N)c1C | 12.5 | 1.7 | 6.0 | -4.1 | 16.8 | 0.2
COc1ccc2nc(SCC(=O)Nc3ccccc3C#N)[nH]c2c1 | -18.0 | 2.1* | -2.4 | -3.9 | 0.6 | 1.1
CCCCCCCC/C=C\CCCCCCCC(=O)NCCc1ccc(O)c(O)c1 | . | . | . | 83.8* | . | .
O=C1NC(=Nc2cccnc2)S/C1=C\c1cccc(F)c1 | . | . | . | . | 65.7* | .
Cc1cnn(CCC(=O)NNC(=S)Nc2cccc(Cl)c2)c1 | . | 1.6 | . | . | . | .
CCCC1=NN2C(=N)/C(=C/c3ccc(OCc4ccc(F)cc4)c(OCC)c3)C(=O)N=C2S1 | . | . | . | . | -2.9 | .
Cn1c(O)c(N=Nc2ccc(Br)cc2)c(=O)[nH]c1=O | . | . | . | . | -3.9 | .
Cc1cc(O)cc(O)c1-c1onc(C(F)(F)F)c1-c1cscn1 | 27.2 | 1 | -3.7 | 68.6* | 2.2 | 0.9
COc1ccc2ccccc2c1-c1nnc2ccc(C(F)(F)F)cn12 | . | . | . | . | 3.4 | .
Cc1ccc(S(=O)(=O)N2CCN(CC(=O)NC3CCCc4ccccc43)CC2)c(C)c1 (centres undefined) | . | 70.9 | . | . | . | .
CCc1ccc(S(=O)(=O)NCc2cn3ccsc3n2)s1 | 0.6 | 0.9 | -11.6 | -1.4 | . | .
COc1ccc(C(=O)N2c3ccccc3C(N(C(=O)c3cccs3)c3ccccc3)CC2C)cc1 (centres undefined) | . | . | . | . | 6.8 | .
Cc1n[nH]c(=S)n(/N=C/c2cc(Cl)ccc2Cl)c1=O | . | . | . | . | 5.1 | .
O=C(O)/C=C/c1cccc(NC(=O)CCc2ccccc2)c1 | . | . | . | . | 3.0 | .
CCC(=O)NC1(C(F)(F)F)C(=O)Nc2c1c(=O)n(C)c(=O)n2C (centres undefined) | 3.6 | 0.9 | 60.2* | -1.7 | 11.0 | 1
COc1ccc2[nH]c(=S)[nH]c2c1 | -12.2 | 2.6* | -2.5 | -1.3 | 6.6 | 1
Nc1c(S(=O)(=O)c2cccc(Cl)c2)c2nc3ccccc3nc2n1/N=C/c1ccc(O)c(O)c1 | 32.9 | 1 | 25.5 | 58.7* | 14.1 | 0.9
COCc1[nH][nH]c(=O)c1C=Nc1ccccc1 | . | 2* | . | . | . | .
Cc1ccc(CN2CCN(/N=C/c3ccc(Br)s3)CC2)cc1 | . | . | . | . | -4.0 | .
O=C(O)C1CC=CCC1C(=O)Nc1ccc(-c2ccccc2)cc1 (centres undefined) | . | . | . | . | -5.2 | .
c1ccc(-c2cc(N3CCOCC3)nc(-c3ccccc3)n2)cc1 | -8.2 | 0.9 | -1.5 | -3.2 | 4.0 | 0.9
SMILES | MKP-1 inh | PLAP activator | Cdc25B inh | Hsp90 block | HePTP inhibitor | TNAP act mid DEA
Oc1c(Cl)cc(Cl)cc1/C=N/Nc1nc(-c2ccc(Br)cc2)cs1 | . | . | . | . | 12.8 | .
CN(C)C1(c2cccs2)CS(=O)(=O)C1 | . | . | . | . | 102.5* | .
Oc1oc(-c2ccccc2)nc1C=Nc1ccccc1 | . | 0.9 | . | . | . | .
O=c1nc(N2CCCCC2)nc(Nc2ccccc2)[nH]1 | . | 2.3* | . | . | . | .
COc1ccc(C2=N/C(=C/c3ccc([N+](=O)[O-])cc3)C(=O)N2c2ccc(O)cc2)cc1 | . | . | . | . | 3.0 | .
Cc1cc(=O)n(-c2ccc3ccccc3n2)[nH]1 | -12.4 | 2.3* | 0.4 | -8.4 | 2.4 | 1
COc1cc(C(=O)Oc2ccccc2/C=N/NC(=O)c2ccc(Cl)cc2Cl)cc(OC)c1OC | . | 2.3* | . | . | . | .
C=CCNC(=S)NNC(=O)CCC(O)CCCCC (centres undefined) | . | 2.4* | . | . | . | .
CCC(=O)Nc1ccccc1C(=O)OCC(=O)Nc1ccc(S(N)(=O)=O)cc1 | 4.8 | 0.9 | -15.6 | -5.4 | 7.3 | 0.9
CCOC(=O)c1[nH]cnc1C(=O)Nc1ccncc1 | -11.3 | 2.5* | -17.4 | -0.5 | 4.1 | 1
CCCCNc1ccccc1C(=O)OCC(=O)Nc1ccc(S(N)(=O)=O)cc1 | . | 2.1* | . | . | . | .
